In the supplement of paper PMC3342239:
Counter-ions that a name gives are not always drawn.

Test system: Saccharomyces cerevisiae
Assay: fraction of cells in G1 phase (DNA content, flow cytometry); higher = more cells with unreplicated DNA (G1 delay)
Details: temperature: 30 C; YPD; JTY2953 pdr5 snq2 (sensitized); drug added to: cultures diluted from stationary phase; 6-7 h
How it was run: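 S. cerevisiae in YPD at 30°C was treated with library drugs, with DMSO-only wells as reference. Sensitized JTY2953 cultures diluted 1∶200 from overnight received a final 20 µg/ml and were fixed after 6–7 h; other runs dosed dividing JTY2953 (fixed 6 h later) or BY4741 (4.33 h later). Ethanol-fixed cells were stained with SYTOX Green and 10,000 events read by flow cytometry. G1 fraction is the Dean-Jett-Fox G1 peak area over G1 plus G2/M areas.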

Row | Compound | fraction of cells in G1 phase
1 | C=C1/C(=C\C=C2/CCC[C@]3(C)[C@@H]([C@H](C)CCCC(C)(C)O)CC[C@@H]23)C[C@@H](O)C[C@@H]1O [Calcitriol] (48.0019 µM) | 0.565
2 | COc1c(C)c2c(c(O)c1C/C=C(\C)CCC(=O)O)C(=O)OC2 [Mycophenolic acid] (62.4326 µM) | 0.54
3 | CN1[C@@H]2CC[C@H]1C[C@@H](OC(=O)c1c[nH]c3ccccc13)C2 [Tropisetron HCl] (70.3331 µM) | 0.469
4 | COC(=O)Nc1nc2cc(C(=O)c3ccccc3)ccc2[nH]1 [Mebendazol] (67.7277 µM) | 0.352
5 | COc1ccccc1OCCNCC(O)COc1cccc2[nH]c3ccccc3c12 (centres undefined) [Carvedilol] (49.2022 µM) | 0.525
6 | Cc1ccc(NC(=O)c2ccc(CN3CCN(C)CC3)cc2)cc1Nc1nccc(-c2cccnc2)n1 [Imatinib] (40.5173 µM) | 0.52
7 | N.N.O=C([O-])C[O-].[Pt+2] [Nedaplatin] (65.9657 µM) | 0.545
8 | C[C@]12C=CC(=O)C=C1CC[C@@H]1[C@@H]2C(=O)C[C@@]2(C)[C@H]1CC[C@]2(O)C(=O)CO [Prednisone] (55.7976 µM) | 0.496
9 | CC(C)(C)NCC(O)c1ccc(O)c(CO)c1 (centres undefined) [Salbutamol sulfate] (83.5711 µM) | 0.535
